Among the data in PubChem BioAssay AID493113 (Johns Hopkins Ion Channel Center, 2011) are outcome values, retold here.

Entries with a potency or affinity are not part of this list. Calls of active or inactive are those of the source.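 Rule for the calls: active = compound that boosts KCNQ2 potassium channel current at some tested dose and yields a dose response curve; inactive = no boost at any tested dose or no curve.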

Sequence of Potassium voltage-gated channel subfamily KQT member 2 (Rattus norvegicus) (O88943 whole entry, looked up): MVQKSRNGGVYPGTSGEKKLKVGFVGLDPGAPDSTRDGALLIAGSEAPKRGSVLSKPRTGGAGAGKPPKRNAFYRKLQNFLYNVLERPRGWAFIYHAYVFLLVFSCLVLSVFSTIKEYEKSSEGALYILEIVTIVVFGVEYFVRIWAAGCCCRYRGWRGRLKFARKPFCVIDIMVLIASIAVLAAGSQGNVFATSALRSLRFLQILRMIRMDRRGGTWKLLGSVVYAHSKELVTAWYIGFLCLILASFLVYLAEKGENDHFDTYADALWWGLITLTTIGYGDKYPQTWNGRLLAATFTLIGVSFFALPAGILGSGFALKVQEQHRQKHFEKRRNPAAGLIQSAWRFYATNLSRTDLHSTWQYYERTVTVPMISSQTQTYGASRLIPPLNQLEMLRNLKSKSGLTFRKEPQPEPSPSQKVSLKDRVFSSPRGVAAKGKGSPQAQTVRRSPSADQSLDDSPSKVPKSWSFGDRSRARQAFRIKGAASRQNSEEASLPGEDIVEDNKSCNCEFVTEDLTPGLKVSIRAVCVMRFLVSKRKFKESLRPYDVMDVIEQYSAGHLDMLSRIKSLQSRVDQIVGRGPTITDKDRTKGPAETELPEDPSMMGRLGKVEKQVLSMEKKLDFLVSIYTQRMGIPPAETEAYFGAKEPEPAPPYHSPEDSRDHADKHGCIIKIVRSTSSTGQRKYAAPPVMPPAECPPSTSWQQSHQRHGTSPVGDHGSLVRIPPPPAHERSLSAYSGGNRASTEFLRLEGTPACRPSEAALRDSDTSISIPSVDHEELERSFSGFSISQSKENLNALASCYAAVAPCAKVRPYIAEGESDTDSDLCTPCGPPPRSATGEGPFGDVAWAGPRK

This assay addresses Potassium voltage-gated channel subfamily KQT member 2 (Rattus norvegicus) (UniProt O88943). Nature of the assay: rat KCNQ2 current potentiators – automated patch clamp, KCNQ2-CHO cells, SAR follow-up (AID 493113). Conditions: series mostly up to 30 µM.
`O=C(Nc1ccccn1)C1CC2CCC1C2` (configuration not stated): the outcome was inactive.

Take `Cc1cc(C)c(NC(=O)c2ccccc2)c(C)c1`: the result was inactive.

Take `CCC(=O)Nc1c(C)cc(C)cc1C`: the result was inactive.

Turning to `Cc1cc(C)cc(NC(=O)C2CC3CCC2C3)c1` (configuration not stated), the result was inactive.

For the compound `Cc1cc(C)c(NC(=O)C23CC4CC(CC(C4)C2)C3)c(C)c1`, the result was inactive.

As to `O=C(Nc1ccccc1)C1CC2CCC1C2` (configuration not stated), the result was inactive.

For `O=C(Nc1ccc(C(F)(F)F)cc1)C1CC2CCC1C2` (configuration not stated), the outcome was inactive.

Take `Cc1cc(C)c(NC(=O)c2ccc(C(F)(F)F)cc2)c(C)c1`: the outcome was inactive.

Consider `Cc1cc(C)c(NC(=O)C(C)(C)C)c(C)c1`, for which the result was inactive.

For `Cc1cc(C)c(NC(=O)c2ccc3ccccc3c2)c(C)c1`, the result was inactive.

Regarding `Cc1cc(C)c(NC(=O)c2ccc(Cl)c(Cl)c2)c(C)c1`, the outcome was inactive.

As for `Cc1ccc(C(=O)Nc2c(C)cc(C)cc2C)cc1`, the result was inactive.

Turning to `Cc1cc(C)c(NC(=O)c2cccc(C(F)(F)F)c2)c(C)c1`, the result was inactive.

`Cc1cc(C)c(NC(=O)c2cc(C(F)(F)F)cc(C(F)(F)F)c2)c(C)c1`: the result was inactive.

For `Cc1cc(C)c(NC(=O)C23CCC(C)(C(=O)O2)C3(C)C)c(C)c1` (configuration not stated), the result was inactive.

Take `CC(=O)Nc1c(C)cc(C)cc1C`: the result was inactive.

Regarding `O=C(Nc1ccc(F)cc1)C1CC2CCC1C2` (configuration not stated), the outcome was inactive.
